Consider 85 compounds from PubChem BioAssay AID1053197 (The Scripps Research Institute Molecular Screening Center, 2014).

Screen size: about 370,000 compounds; about 2,600 (0.7%) were called active. The list comes from a sample in which actives are over-represented; it also holds similar structures and randomly drawn compounds. A number with no mark means an inactive call.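 How the source made its calls: active means inhibition above a cutoff: mean of compounds within the control limits plus 3 SD of those (cut at about 17% in these data); inactive means the rest.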

For the test, the target named is Sialate O-acetylesterase (Homo sapiens) (UniProt Q9HAT2). The experiment in a line: blockers of sialate O-acetylesterase activity-probe labeling – biochemical, fluorescence polarization, FP-Rh probe, 1536-well HTS, primary screen (AID 1053197).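 Further: 0% = plate median of compound wells and 100% = probe without SIAE protein.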 The note with it: SIAE FP-Rh probe binding, at 9.66 µM, hits give high values.
Sialate O-acetylesterase (Homo sapiens), sequence (Q9HAT2 whole entry, looked up): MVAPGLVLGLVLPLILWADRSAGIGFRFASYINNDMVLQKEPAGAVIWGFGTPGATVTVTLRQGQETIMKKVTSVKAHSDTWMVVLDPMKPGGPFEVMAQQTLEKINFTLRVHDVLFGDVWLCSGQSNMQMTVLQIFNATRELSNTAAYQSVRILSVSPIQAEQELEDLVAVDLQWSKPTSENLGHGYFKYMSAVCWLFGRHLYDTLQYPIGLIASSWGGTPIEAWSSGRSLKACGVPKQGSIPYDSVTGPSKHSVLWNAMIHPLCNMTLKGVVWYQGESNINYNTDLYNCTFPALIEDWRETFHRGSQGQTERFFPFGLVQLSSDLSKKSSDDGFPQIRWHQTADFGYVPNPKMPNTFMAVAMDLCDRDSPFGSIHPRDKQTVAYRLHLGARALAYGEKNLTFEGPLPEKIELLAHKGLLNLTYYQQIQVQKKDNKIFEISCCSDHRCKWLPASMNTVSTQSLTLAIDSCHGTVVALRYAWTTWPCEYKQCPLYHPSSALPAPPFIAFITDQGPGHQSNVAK
For `COc1cc(/C=C/C(=O)OCC(=O)NCCCc2ccccc2)ccc1O`, the inhibition was 9.1%.

Turning to `CCCCOCCCNC(=O)C[C@H]1C[C@@]2(C(=O)OC)C(=C[C@H](C(C)(C)C)O[C@@H]2C)N(CCc2ccc(OC)c(OC)c2)C1=O`, the inhibition is -1.28%.

For the compound `CC(C)N1CCCCC(NC(=O)c2ccc3ccccc3c2)C1=O` (stereo not given), the inhibition was -1.26%.

With `COc1ccccc1/C=C/C=N/NC(=O)CN1CCN(Cc2ccccc2)CC1`, the inhibition was 17.3% (active).

Take `CC(=O)Nc1ccc(NC(=O)C(NS(=O)(=O)c2ccc3c(c2)OCCO3)C(C)C)cc1` (stereo not given): the inhibition was -4.61%.

`CNC(=S)NNC(=O)c1oc2nc(-c3ccccc3)cc(-c3ccco3)c2c1N`: the inhibition was 17.2% (active).

`O=C1CC(c2ccc3c(c2)OCO3)N=C2N(CC3CC3)C/C(=C/c3ccccc3)N12` (stereo not given): the inhibition was 6.68%.

As to `O=C(N/N=C/c1sc(N2CCCCC2)nc1-c1cccs1)c1cccnc1`, the inhibition was 19.6% (active).

Consider `CN(c1ccc(O)cc1)c1nc(-c2cccnc2)cs1`, for which the inhibition was 7.08%.

With `CC(CCN1CCC(C(O)(c2ccccc2)c2ccccc2)CC1)Oc1ccc(Cl)cc1` (stereo not given), the inhibition is -3.91%.

Regarding `CC1CC(C)CN(C/C=C/c2ccccc2[N+](=O)[O-])C1` (stereo not given), the inhibition is 2.91%.

In the case of `CC(=O)Nc1ccc(OC[C@@H](O)CN2CCC(C(O)(c3ccccc3)c3ccccc3)CC2)cc1`, the inhibition is -6.43%.

Turning to `CC(=O)Nc1ccc(C(=O)CSc2nnc(Cc3ccccc3)o2)cc1`, the inhibition is -1.29%.

As to `CCN1N=C(c2ccccc2)CCC1=O`, the inhibition is -3.71%.

In the case of `CCCCn1c(N)c(N(CC(C)C)C(=O)CSc2ccc([N+](=O)[O-])cc2)c(=O)[nH]c1=O`, the inhibition was 17.8% (active).

For the compound `CNC(=S)NNC(=O)c1ccc(N(C)C)cc1`, the inhibition is 10.3%.

In the case of `Cc1ccnc(NS(=O)(=O)c2ccc(NC(=O)c3ccc(S(=O)(=O)N(C)C)cc3)cc2)n1`, the inhibition is -1.59%.

As to `Cc1ccc(C(=O)N(Cc2ccccn2)CC2CCCO2)cc1` (stereo not given), the inhibition is -2.59%.

In the case of `O=C(OCc1nc2ccccc2[nH]1)C1CCCCC1`, the inhibition is 0.98%.

In the case of `COC(=O)c1cccc(Cn2ccc3ccc(-c4ccc5ccn(C(=O)C6CCCCC6)c5c4)cc32)c1`, the inhibition is -4.45%.

As for `Cc1ccc(C(=O)N/C(=C/c2ccc(-c3cccc([N+](=O)[O-])c3)o2)C(=O)NCCCN(C)C)cc1`, the inhibition was 21.2% (active).

Consider `Fc1ccc2nc(COCc3nc4ccc(F)cc4[nH]3)[nH]c2c1`, for which the inhibition was -7.18%.

On to `COc1cc(C(=S)NC2CCCCC2)ccc1O`, for which the inhibition is 2.61%.

As for `Cc1cccc(N2C(=O)SC(N(CC(=O)O)c3cccc(C)c3)C2=O)c1` (stereo not given), the inhibition is 1.65%.

For the compound `C[C@@H]1O[C@@H](OC[C@H]2O[C@@H](Oc3c(-c4ccc(O)cc4)oc4cc(O)cc(O)c4c3=O)[C@H](O)[C@@H](O)[C@@H]2O)[C@H](O)[C@H](O)[C@H]1O`, the inhibition was 19.5% (active).

Take `O=C(CSc1nc2sc3c(c2c(=O)n1-c1ccccc1)CCCC3)NN=Cc1ccc(OCc2ccccc2)cc1`: the inhibition is 8.02%.

As to `O=C(CSc1ccc(-c2ccc(F)cc2)nn1)Nc1ccc2c(c1)OCCO2`, the inhibition was 9.37%.

As for `CCc1ccc(/C=N/NC(=O)c2nnn(-c3nonc3N)c2CN2CCc3ccccc32)cc1`, the inhibition was -0.3%.

With `C#CCNC(=O)C[C@H]1C[C@@]2(C(=O)OC)C(=C[C@H](C(C)C)O[C@@H]2C2CC2)N(Cc2ccco2)C1=O`, the inhibition was 4.68%.

Turning to `Cc1ccc(NC(=S)NNC(=O)CSc2nnc(SCc3ccccc3Cl)s2)cc1`, the inhibition was 5.21%.

As to `Cc1cc2nc3c(=O)[nH]c(=O)nc-3n(C[C@H](O)[C@H](O)[C@H](O)CO)c2cc1C`, the inhibition is 6.59%.

`O=C1CCCC(O)=C1N=Nc1ccc2ncsc2c1`: the inhibition was 4.95%.

As for `CCOC(=O)N1CCN(C(=O)C[C@@H]2C(=O)N(CCc3ccc(Cl)cc3)C3=CCCC[C@]32C(=O)OCC)CC1`, the inhibition is 2.23%.

Regarding `O=C(N/N=C/c1ccc(O)c2ccccc12)c1cccnc1`, the inhibition is 18.7% (active).

As for `O=C(Nc1ccccc1)N1CCN(Cc2nc3ccccc3c(=O)[nH]2)CC1`, the inhibition was 12.6%.

For the compound `CCCC(=O)NC(=S)Nc1ccc(CN2CCOCC2)cc1`, the inhibition was -1.23%.

For `COc1ccc2c(C(C)c3ccc(N)cc3)cn(C)c2c1` (stereo not given), the inhibition was 15.5%.

As for `CCCCn1c(=S)[nH]c2cc(S(=O)(=O)N3CCCCC3)ccc21`, the inhibition was 8.16%.

Take `Cc1ccnc(NS(=O)(=O)c2ccc(NC(=O)c3oc4ccccc4c3C)cc2)n1`: the inhibition was -5.42%.

`COC(=O)C1CN(CCc2ccccc2)CCS(=O)(=O)N1Cc1ccc(F)cc1` (stereo not given): the inhibition is 4.17%.

For the compound `O=C(CNS(=O)(=O)c1ccccc1F)N1CCN(c2ccccn2)CC1`, the inhibition is 2.08%.

Turning to `CCCCNC(=O)C[C@H]1C[C@@]2(C(=O)OC)C(=C[C@H](COCc3ccccc3)O[C@@H]2C)N(Cc2ccc(Cl)cc2Cl)C1=O`, the inhibition is 11.1%.

Turning to `COc1ccc(-c2csc(Nc3ccc(O)cc3)n2)cc1`, the inhibition is 26.2% (active).

On to `COc1ccc(C(=O)OCCN(C)C2CN(Cc3cn(Cc4cccc(C)c4)nn3)S(=O)(=O)C2)cc1OC` (stereo not given), for which the inhibition is -4.69%.

Turning to `O=C(NC1CCCCN(Cc2cccc(C(F)(F)F)c2)C1=O)c1ccccc1I` (stereo not given), the inhibition is 8.59%.

Turning to `C/C(=N\NC(N)=S)c1cccnc1`, the inhibition is 1.42%.

In the case of `CC(=O)Nc1cnc(-c2ccc(O)cc2C)cn1`, the inhibition was 1.05%.

For `COC(=O)C1=C(C(=O)OC)C2(OC1c1ccc(Br)cc1)C(=O)c1ccccc1C2=O` (stereo not given), the inhibition was 14.3%.

As for `O=C(CC[C@H]1O[C@@H](n2ccc(=O)[nH]c2=O)[C@H](O)[C@@H]1O)N[C@H](Cc1ccccc1)C(=O)NCc1ccco1`, the inhibition is 1.02%.

For `O=C(CSc1nc2ccccc2s1)NN=Cc1ccc(O)cc1O`, the inhibition is 7.21%.

On to `CCOc1ccc(Nc2nc(Cc3nnc(SCC(=O)NC4CCCC4)n3C)cs2)cc1`, for which the inhibition is 19.1% (active).

With `CCOc1cc(C(=O)O)ccc1OCCOc1ccccc1`, the inhibition was -4.46%.

Regarding `CC(C)(C)c1ccc(C(=O)Nc2cc(Cl)c(Br)cc2C(=O)O)cc1`, the inhibition was -77.3%.

Turning to `C=CCN1[C@H](CC(C)C)COc2cccc(N3CCCC3)c2S1(=O)=O`, the inhibition was 6.71%.

As for `O=C1CC[C@@]23CCCN2C(=O)CCC[C@H]3[C@H]1Cc1ccccc1`, the inhibition is 4.29%.

With `CCOC(=O)[C@]12CCCCC/C=C\1N(Cc1ccc(OC)cc1)C(=O)[C@H]2CC(=O)NCc1ccc(C)o1`, the inhibition was 4.67%.

`Oc1ccc(/C=N/N(Cc2ccccc2)c2ccccc2)cc1`: the inhibition was 19.4% (active).

`Nc1ncnc2c1ncn2[C@@H]1O[C@H](C(=O)N2CCCN(Cc3ccccc3F)CC2)[C@@H](O)[C@H]1O`: the inhibition was -1.61%.

In the case of `CCC1(C)COC(c2ccc(OC)c(OC)c2)OC1` (stereo not given), the inhibition is -0.64%.

On to `COC(=O)c1cccc(Cn2ccc3ccc(-c4ccc5ccn(C(=O)c6ccccc6C)c5c4)cc32)c1`, for which the inhibition is 12.8%.

As for `CC(=O)c1cc(-c2ccc3ccccc3c2)c(=O)n2c1CCC2`, the inhibition was -1.29%.

With `COc1ccc(-n2c(SCC(=O)Nc3ccccc3-c3ccccc3)nnc2-c2cccnc2)cc1`, the inhibition is 4.69%.

With `CS(=O)(=O)N(CC(=O)Nc1ccc(F)cc1F)c1cccc([N+](=O)[O-])c1`, the inhibition is 5.36%.

`Cc1ccc(C)c(NC(=O)CCS(=O)(=O)c2ccccc2)c1`: the inhibition was -0.04%.

`CNC(=S)N/N=C/c1ccc(OCc2ccccc2)c(Br)c1`: the inhibition was -1.33%.

For the compound `CCOc1cccc(-c2nnc(SCC(=O)NC3CC3)n2C)c1`, the inhibition was -3.03%.

On to `O=C(CCCCCN1C(=O)C2C3C=CC(C3)C2C1=O)Nc1ccccc1` (stereo not given), for which the inhibition is 0.48%.

`Cc1ccc(NC(=O)Cc2cccc(F)c2)c(S(=O)(=O)N2CCOCC2)c1`: the inhibition was -2.62%.

For the compound `Cc1nc2ccc(C(=O)N3CCSCC3)cc2s1`, the inhibition is 80.7% (active).

As to `CCC[C@H]1C(=O)CC[C@@]23CCCN2C(=O)CCC[C@@H]13`, the inhibition is -0.79%.

`COc1ccc(Cc2nc3ccc(C(=O)N4CCC(N(C)C)C4)cc3o2)cc1` (stereo not given): the inhibition was 18.5% (active).

Take `CCn1c(SC)nc(O)c(C(c2ccc(OC)c(O)c2)c2c(O)nc(SC)n(CC)c2=O)c1=O`: the inhibition is 26.7% (active).

Consider `COc1ccc(C2CC(c3cccc(OC)c3)=NN2c2ccc(S(N)(=O)=O)cc2)cc1` (stereo not given), for which the inhibition is 6.8%.

In the case of `C=CCN1[C@@H](Cc2ccccc2)COc2cccc(N3CCSCC3)c2S1(=O)=O`, the inhibition is -1.03%.

Regarding `O=[N+]([O-])c1ccc(N2CCN(c3ccc(F)cc3)CC2)cn1`, the inhibition is 1.56%.

For the compound `Cc1cccc(Cn2c(N3CCN(c4ccccc4)CC3)nc3c2c(=O)n(C)c(=O)n3C)c1`, the inhibition is -1.65%.

As for `COc1cc(/C=C(\C#N)C(=O)Nc2ccc3ccccc3c2)c([N+](=O)[O-])cc1OC`, the inhibition was -1.47%.

As for `CN(CC(=O)Nc1cccc(F)c1)CC(=O)Nc1cccc([N+](=O)[O-])c1`, the inhibition is 21.2% (active).

As to `CCC(=O)OCCCN1C(=O)CCC12CCC(c1ccccc1)CC2` (stereo not given), the inhibition is 10.2%.

Take `CC(=O)NS(=O)(=O)c1ccc(N/C(N)=N/c2nc(C)cc(C)n2)cc1`: the inhibition was -5.5%.

As for `CC(NCc1cccs1)C(=O)Nc1cc(Cl)cc(Cl)c1` (stereo not given), the inhibition is 8.74%.

Take `COc1ccc(N)c(C)c1`: the inhibition was 15.1%.

For the compound `O=C(CSc1ccc(-c2ccco2)nn1)Nc1cccc(F)c1`, the inhibition was 17.1% (active).

For `CC(=O)Nc1cccc(Nc2ccc(C#N)cc2)c1`, the inhibition was 7.95%.

Turning to `C=C(C)C#CC(Cc1ccccc1)N(CC1CC1)/C(N)=N/C(=O)OCc1ccccc1` (stereo not given), the inhibition was 8.05%.
